Source: PubChem BioAssay (Broad Institute)
The entries come from a sample that favours hits as a whole.
IDE exosite inh: exo-site inhibitors of human IDE, primary screen, biochemical, fluorescence anisotropy, probe displacement; Insulin-degrading enzyme (Homo sapiens), P14735; purified IDE, FL-6b probe fluorescence polarization; hits give low values; z-score at 20 µM; 6.3% of 17,000 active; AID 1259349, 2017;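 active = z-score of -3 or lower, meaning strong loss of probe binding signal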;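 note: His-tagged human IDE residues 42-1019 made in E. coli with 30 nM FL-6b probe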
Target sequence (P14735 42-1019 limits assumed): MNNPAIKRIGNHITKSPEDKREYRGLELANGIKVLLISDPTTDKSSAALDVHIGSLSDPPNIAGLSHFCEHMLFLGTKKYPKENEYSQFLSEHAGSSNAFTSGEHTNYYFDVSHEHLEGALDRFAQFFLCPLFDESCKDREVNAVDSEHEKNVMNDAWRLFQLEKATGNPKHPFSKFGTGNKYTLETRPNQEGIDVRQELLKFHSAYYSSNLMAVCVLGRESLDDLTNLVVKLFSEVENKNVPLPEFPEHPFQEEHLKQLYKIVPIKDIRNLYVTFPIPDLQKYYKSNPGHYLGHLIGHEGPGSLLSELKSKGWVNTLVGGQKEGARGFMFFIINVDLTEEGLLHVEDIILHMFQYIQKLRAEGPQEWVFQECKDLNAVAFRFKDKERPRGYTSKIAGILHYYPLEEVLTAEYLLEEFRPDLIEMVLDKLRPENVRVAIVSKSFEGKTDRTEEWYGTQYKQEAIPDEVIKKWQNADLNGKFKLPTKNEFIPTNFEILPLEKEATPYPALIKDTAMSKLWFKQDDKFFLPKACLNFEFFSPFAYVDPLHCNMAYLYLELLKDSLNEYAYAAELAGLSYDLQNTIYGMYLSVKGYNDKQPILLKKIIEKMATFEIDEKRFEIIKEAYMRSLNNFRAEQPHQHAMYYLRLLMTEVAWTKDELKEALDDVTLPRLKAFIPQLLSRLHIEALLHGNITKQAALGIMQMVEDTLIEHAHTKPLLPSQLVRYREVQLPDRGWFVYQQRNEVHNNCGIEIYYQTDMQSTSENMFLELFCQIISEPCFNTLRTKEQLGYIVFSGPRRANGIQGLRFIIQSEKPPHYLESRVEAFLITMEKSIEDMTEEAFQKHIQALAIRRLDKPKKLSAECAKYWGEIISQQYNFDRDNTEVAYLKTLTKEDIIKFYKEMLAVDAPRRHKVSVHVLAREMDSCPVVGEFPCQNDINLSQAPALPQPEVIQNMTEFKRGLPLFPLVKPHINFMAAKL
* hit, by the source's call; ! = not active in a repeat.

SMILES	IDE exosite inh
COCC(=O)N1CC(=O)N2[C@H](CO)[C@@H](c3ccc(-c4ccccc4C)cc3)[C@H]2C1	-0.936
COc1cccc(S(=O)(=O)Nc2ccc3c(c2)C(=O)N(C)[C@H]2CC[C@@H](CC(=O)NCC4CCCCC4)O[C@@H]2CO3)c1	-3.23*
COc1ccccc1C#Cc1ccc([C@@H]2[C@H](C#N)N(C(=O)C3CCC3)[C@H]2CO)cc1	-7.12*
CN(C[C@@H]1[C@H](c2ccccc2)[C@@H](CO)N1C(=O)C1CC1)C(=O)c1ccccn1	1.86
Cn1cnc(S(=O)(=O)N2CCCCN3[C@@H](CO)[C@H](c4ccc(-c5cccc(F)c5)cc4)[C@@H]3C2)c1	2.07
C[C@H](NC(=O)C[C@@H]1C[C@H]2c3cc(NS(=O)(=O)c4ccc(F)cc4)ccc3O[C@H]2[C@@H](CO)O1)c1ccccc1	-1.78
O=C(Nc1cc(F)ccc1F)N1CC(=O)N2[C@@H](CO)[C@@H](c3ccc(-c4cccnc4)cc3)[C@@H]2C1	1.87
C/C=C/c1ccc([C@@H]2[C@@H](CN(C)C(=O)CC3CC3)N(C(=O)C3CC3)[C@H]2CO)cc1	0.547
CCC(=O)N1[C@H](CO)[C@H](c2ccc(-c3cccc(F)c3)cc2)[C@@H]1CN(C)C(C)=O	1.63
O=C(Cc1ccccc1)N1CC(=O)N2[C@H](C1)[C@@H](c1ccc(Br)cc1)[C@@H]2CO	-5.06*
CCS(=O)(=O)N1CC2(CN(C(=O)c3ccc(F)cc3)[C@H](CO)c3[nH]c4cc(OC)ccc4c32)C1	-0.696
O=C(c1ccc(F)cc1)N1CC(=O)N2[C@H](CO)[C@H](c3ccc(C#Cc4ccc(F)cc4)cc3)[C@H]2C1	0.988
CCC(=O)N1CCCCN2[C@H](CO)[C@@H](c3ccc(-c4ccc(F)cc4)cc3)[C@@H]2C1	3.23
O=C(C1CCC1)N1CC(=O)N2[C@H](C1)[C@@H](c1ccc(Br)cc1)[C@@H]2CO	0.906
O=C(Cc1ccccc1)N1CC(=O)N2[C@H](CO)[C@H](c3ccc(C#Cc4ccccc4)cc3)[C@H]2C1	-1.27
C/C=C/c1ccc([C@H]2[C@@H](C#N)N(C(=O)Cc3ccccn3)[C@H]2CO)cc1	-2.01
C[C@@H](NC(=O)C[C@H]1C=C[C@@H](NC(=O)c2cccnc2)[C@@H](CO)O1)c1ccccc1	-0.628
Cc1cccc(-c2ccc([C@H]3[C@@H](CO)N4CCCCN(S(=O)(=O)c5cccs5)C[C@@H]34)cc2)c1	0.814
Cc1cccc(-c2ccc(C3[C@@H]4CN(C(=O)Cc5ccncc5)C[C@H]3N4)cc2)c1 (some centres not stated)	0.108
CS(=O)(=O)Nc1ccc2c(c1)[C@@H]1C[C@@H](CC(=O)NCc3cc(F)ccc3F)O[C@@H](CO)[C@@H]1O2	-0.994
CCS(=O)(=O)N1CC(=O)N2[C@H](CO)[C@@H](c3ccc(C#Cc4cccc(F)c4)cc3)[C@H]2C1	-2.38
C[C@H](CO)N1C[C@H](C)[C@H](CN(C)C(=O)Nc2ccc(-c3ccccc3)cc2)OCc2ccccc2-c2ccccc2C1=O	-1.74
CCN1CC(=O)N2[C@@H](CO)[C@H](c3ccc(-c4ccccc4F)cc3)[C@@H]2C1	0.473
CS(=O)(=O)N1[C@H](C#N)[C@H](c2ccc(-c3ccccc3F)cc2)[C@H]1CO	-1.7
CN(C)CC(=O)Nc1ccc2c(c1)C(=O)N(C)[C@H]1CC[C@H](CC(=O)Nc3cccc(Cl)c3)O[C@@H]1CO2	-1.27
SMILES	IDE exosite inh
O=C(C1CC1)N1CC(=O)N2[C@H](C1)[C@@H](c1ccc(C#Cc3cccc(F)c3)cc1)[C@@H]2CO	-2.86
COc1ccc(NC(=O)N2CCCCN3[C@H](CO)[C@H](c4ccc(-c5ccccc5F)cc4)[C@@H]3C2)cc1	-1.06
CCCC#Cc1cnc2c(c1)C(=O)N([C@@H](C)CO)C[C@H](C)[C@H](CN(C)C(=O)Nc1cc(F)ccc1F)O2	0.961
COc1cccc(-c2ccc(C3[C@@H]4CN(C(=O)c5cnccn5)C[C@H]3N4)cc2)c1 (some centres not stated)	-8.71*!
COCC(=O)N1CC(=O)N2[C@@H](CO)[C@H](c3ccc(-c4ccncc4)cc3)[C@@H]2C1	-0.939
COc1ccccc1-c1ccccc1[C@H]1[C@@H](C#N)N(C(=O)CN(C)C)[C@@H]1CO	0.32
CS(=O)(=O)N1[C@@H](C#N)[C@H](c2ccc(-c3ccccc3F)cc2)[C@@H]1CO	-5.18*
O=C1CCC(=O)N[C@@H](c2ccccc2)C/C=C\CCN1	-0.77
Cc1cccc(-c2ccc([C@H]3[C@@H](CO)N4CCCCN(Cc5cccnc5)C[C@H]34)cc2)c1	-6.79*
COCC(=O)N(C[C@H]1N[C@H](CO)[C@@H]1c1ccc(-c2cccnc2)cc1)C(C)C	0.0527
O=C(C1CCC1)N1CC(=O)N2[C@H](CO)[C@@H](c3ccc(-c4ccccc4F)cc3)[C@@H]2C1	-9.06*
CCS(=O)(=O)N1CCCCN2[C@@H](CO)[C@@H](c3ccc(-c4ccc(C(=O)N(C)C)cc4)cc3)[C@@H]2C1	-1.16
CCC(=O)N1[C@H](CO)[C@H](c2ccc(C#CC3CCCCC3)cc2)[C@@H]1CNC(C)C	0.143
C/C=C/c1ccc([C@@H]2[C@@H](CO)N3C(=O)CN(C(=O)c4cccc(F)c4)C[C@@H]23)cc1	0.963
FC(F)(F)c1ccccc1CN1[C@@H]2CNC[C@H]1C2c1ccc(-c2ccncc2)cc1 (some centres not stated)	1.2
O=C(c1cccc(F)c1)N1CC(=O)N2[C@H](C1)[C@H](c1ccc(-c3ccccc3F)cc1)[C@@H]2CO	0.925
COc1ccc(NC(=O)N2CC(=O)N3[C@@H](CO)[C@H](c4ccc(-c5ccccc5)cc4)[C@@H]3C2)cc1	0.989
COc1ccc2c3c(n(C)c2c1)[C@H](CO)N(Cc1ccc(Cl)cc1)CC31CN(C(=O)NC(C)C)C1	0.858
COc1ccccc1CNC(=O)C[C@@H]1CC[C@H]2[C@@H](COC[C@H](O)CN2Cc2ccc3c(c2)OCO3)O1	0.809
N#C[C@H]1[C@H](c2ccc(-c3cccc(F)c3)cc2)[C@@H](CO)N1S(=O)(=O)c1cccc(F)c1	1.67
O=C(C[C@H]1CC[C@@H]2NC[C@@H](O)COC[C@H]2O1)Nc1ccc(-c2ccccc2)cc1	-1.36
O=C(Nc1ccccc1)N1CCCCN2[C@H](CO)[C@@H](c3ccc(C#Cc4ccccn4)cc3)[C@@H]2C1	-0.603
O=C(CN1CCOCC1)N1CCCCN2[C@H](CO)[C@@H](c3ccc(Br)cc3)[C@H]2C1	-0.735
CCCNC(=O)N1C[C@@H]2N[C@H](C1)C2c1ccc(-c2ccc(F)cc2)cc1 (some centres not stated)	2.21
CC(C)C#Cc1ccc([C@H]2[C@@H](C#N)N(C(=O)C3CC3)[C@@H]2CO)cc1	-0.735
SMILES	IDE exosite inh
CC(=O)NC[C@@H]1[C@@H](c2ccc(-c3ccccc3)cc2)[C@H](CO)N1C(=O)C1CC1	2.78
N#C[C@H]1[C@@H](c2ccccc2C2=CCCC2)[C@@H](CO)N1S(=O)(=O)c1ccccc1	5.1
CC(=O)N(C)C[C@H]1[C@@H](c2ccc(-c3cccnc3)cc2)[C@@H](CO)N1C(=O)C1CC1	2.69
COc1cccc(S(=O)(=O)Nc2ccc3c(c2)C(=O)N(C)C[C@H](OC)[C@@H](C)CN(Cc2ccccc2F)[C@@H](C)CO3)c1	-0.735
O=C(Nc1ccccc1F)N1CCCCN2[C@H](C1)[C@H](c1ccc(C3=CCCC3)cc1)[C@@H]2CO	4.44
COc1ccc2c3c(n(C)c2c1)[C@H](CO)N(C(=O)Cc1ccccn1)CC31CN(CC2CCCCC2)C1	1.11
CCC(=O)NC[C@H]1[C@H](c2ccccc2)[C@@H](CO)N1C(=O)C1CCC1	0.276
COCC#Cc1ccc([C@@H]2[C@@H](CO)N3CCCCN(Cc4cncnc4)C[C@@H]23)cc1	-1.46
